# Screening data: PubChem BioAssay, National Center for Advancing Translational Sciences (NCATS)
# HCMV inh: blocks human cytomegalovirus replication | HFF cells, HCMV-luciferase reporter, 72 h; stronger effect = lower value | actives 4.5% (n = 410,000) | activity change, negative = inhibition, % at 57.5 µM; in the data active means activity change below about -60%; inconclusive means no clear call, values can overlap the other calls; inactive means above about -39%
#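 Screen run at 2 compound doses on HFFs infected with reporter HCMV, MOI 1 PFU/cell. Luciferase activity from cell lysates at 72 h post infection gave inhibition relative to buffer-only and Salinomycin wells.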
# HCV inh: inhibitors of hepatitis C virus infection; Huh7.5.1 HCVcc-Cre infection, luciferase reporter, 44 h; Potency, µM (highest dose often 41.8 µM), for the others: at the highest dose activity change, negative = inhibition, actives largely listed as inhibitors; actives 3.4% (n = 340,000); AID 651820; further: potency means the concentration at half of the fitted maximal effect
#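 1,000 cells/well; 4 h culture; + compound; + HCVcc-Cre (~0.5 moi); 44 h; luciferase substrate, RT 15 min; read 15 sec.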
# Pf growth 48h: P. falciparum growth inhibition at 48 hours (one generation); P. falciparum luciferase growth in erythrocytes, 48 h; Potency, µM (series often up to 28.7 µM), for the others: top-dose activity change, negative = inhibition, hits mostly inhibitors; actives 5.9% (n = 310,000); further: potency means the concentration at half of the fitted maximal effect
#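 Erythrocytes infected with P. falciparum carrying an integrated firefly luciferase reporter (2% hematocrit, 0.1% parasitemia final) were exposed to compounds in RPMI 1640 with 0.5% Albumax at 37 C, 5% CO2. Growth inhibition was scored as reduced luminescence.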
# Pf growth 96h: P. falciparum growth inhibition at 96 hours; Potency, µM (highest dose often 28.7 µM), for the others: at the highest dose activity change, negative = inhibition, actives largely listed as inhibitors; AID 504834; actives 6.9% (n = 320,000); P. falciparum luciferase reporter growth, 96 h; further: potency means the concentration at half of the fitted maximal effect
#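 Delayed-death screen, second-generation endpoint: infected erythrocytes, 2% hematocrit, 0.05% parasitemia final; 96 hours at 37 C, 5% CO2; luciferase detection reagent; luminescence decrease equals reduced growth.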
# * hit, by the source's call; ? = inconclusive; . = not tested or not shown; + = active, no number; [ ] = remark or other dose. Compounds with a hit are over-represented: about 13% of the library has one in this group of screens. Unless noted, the call rests on the fitted dose curve; in most records, active means well fitted inhibition curve with a large enough effect; inconclusive means small, poorly fitted or top-dose-only effect, or another doubt; inactive means no such curve, though single readings can be large or run the other way. On the % scale 0 is the no-effect control and ±100 the full control effect.
SMILES,HCMV inh,HCV inh,Pf growth 48h,Pf growth 96h
Cn1c(=O)oc2ccc(S(=O)(=O)Nc3ccc(Cl)cc3[N+](=O)[O-])cc21,-62.3*,.,.,.
Cc1cccc(-n2c(SCC(=O)N3CC(=O)Nc4ccccc43)nc3ccccc3c2=O)c1,-62.1*,-19.5%,13.1µM*,?
NCC(O)COCCC12CC3CC(CC(C3)C1)C2 (stereo not drawn),-11.4,10.5%,9.3%,-0.8%
CCCS(=O)(=O)N1CCC(C(=O)NCCOC)CC1,15.5,.,.,.
CCn1cc(CN2CCc3c([nH]c4ccccc34)C2c2ccc(F)c(OC)c2)c(C)n1 (stereo not drawn),3.0,-24.3%,11.7µM*,?
O=C1C=C(c2cc(F)ccc2F)C[C@@H](c2ccc(Cl)cc2)C1,-23.2,?,3.7µM*,?
COc1ccccc1CCNC(=O)C(C)n1nc(C)c2c(C)n(-c3ccccc3)nc2c1=O (stereo not drawn),-13.0,-2.5%,-11.9%,11.7µM*
Cc1ccc(S(=O)(=O)N2CCN(C(=O)Cc3ccc(S(=O)(=O)N4CCOCC4)s3)CC2)cc1,-1.7,3.1%,?,11.7µM*
Cc1ccc(OCCOCCN(C)C)c(Cl)c1,-22.5,0.1%,40.7%,?
COc1ccc(Cl)cc1NC(=O)CN(C)C(=O)c1ccc(-n2nc(C)cc2C)cc1,0.0,?,?,?
Cc1nn(Cc2ccc(Cl)c(Cl)c2)c(C)c1NC(=O)c1noc2c1CCCCC2,-37.3,-11.1%,34.4%,6.57µM*
CCCc1cc(C(=O)Nc2c(C)nn(Cc3ccc(Cl)c(Cl)c3)c2C)no1,-33.5,.,.,.
O=S(=O)(c1ccccc1)N1CCN=C1SCc1ccc(Cl)cc1,-32.0,1.2%,?,?
O=C(CCCSc1ccccc1)Nc1ccc(Cl)c(S(=O)(=O)N2CCOCC2)c1,0.0,?,13.1µM*,10.4µM*
O=C(NCc1ccccc1)C1=C[C@@H](c2csc3ccccc23)C[C@@H](OCCCCO)O1,-97.1*,-20.3%[8.37 µM],?,?
O=C(c1cccc2ccccc12)N1CCN(c2ccc([N+](=O)[O-])c(NCc3ccco3)c2)CC1,?,?,?,85.5%
COc1ccc(CCNC(=O)C(=O)NCC2OCCN2S(=O)(=O)c2ccc3c(c2)OCCO3)cc1OC (stereo not drawn),-15.8,?,?,11.7µM*
COc1ccc(N2CCN(C(=O)CSc3nnc(-c4ccc5[nH]c(C)c(C)c5c4)o3)CC2)cc1,32.2,-15.8%,?,3.29µM*
COc1ccc(CNC(=S)N/N=C(\C)c2ccc(OC)cc2)cc1,0.0,?,9.6%,?
OC(COc1ccccc1)CN1CCC(Cc2ccccc2)CC1 (stereo not drawn),71.6,-4.9%,-8.8%,?
O=C(NC1(O)C(=O)c2ccccc2C1=O)c1c(Cl)cccc1Cl,10.7,9.4%,2.94µM*,32.6%
CC(=O)N1CCc2cc(S(=O)(=O)NC(Cc3ccccc3)C(=O)NCc3ccccc3Cl)ccc21 (stereo not drawn),-13.5,.,.,.
CCOC(=O)c1cccc(NC(=O)c2ccc3nc(CCc4ccccc4)oc3c2)c1,33.5,.,.,.
O=C(COc1cccc(Br)c1)Nc1ccc(Cl)c(S(=O)(=O)N2CCOCC2)c1,-29.0,?,.,.
O=[N+]([O-])c1cc(-c2nc(-c3ccccc3)no2)ccc1NC1CCCC1,29.3,.,.,.
SMILES,HCMV inh,HCV inh,Pf growth 48h,Pf growth 96h
COc1cc(C2NCc3ccccc3-n3cccc32)ccc1O (stereo not drawn),16.1,5.3%,2.62µM*,?
CC(=O)Nc1ccc(Nc2nc3ccc(C)cc3n3nnnc23)cc1,24.7,.,.,.
CCc1ccc(OCC(=O)Nc2ccncc2)c(Br)c1,12.9,?,68.1%,-17.4%
CC(OC(=O)c1ccc(NC(=O)CC#N)cc1)C(=O)NCCC1=CCCCC1 (stereo not drawn),-2.9,-21.9%,9.28µM*,10.4µM*
Cc1ccc(CNC(=O)C2CCC(CNc3nc(=S)[nH]c4ccccc34)CC2)cc1 (stereo not drawn),-17.2,?,?,120.6%
CC1CCc2c(C(=O)Oc3cccc(-n4cnnn4)c3)csc2C1 (stereo not drawn),-21.6,-19.7%,5.86µM*,?
O=c1oc(/C=C/c2ccc([N+](=O)[O-])s2)nc2ccccc12,.,10.8%,?,0.0828µM*
Cc1ccc(C)c(NC(=O)C2CCN(c3nn4c(=O)cc(C)nc4s3)CC2)c1,0.8,.,.,.
C#CC[N+]1(CC#Cc2ccccc2)CCCCC1,-0.2,18.1%,?,0.0%
COc1cc(NC(=O)c2c(C)oc3c2C2=NCCN2C=N3)cc(OC)c1OC,-6.6,.,.,.
COC(=O)[C@@]12CCCN1[C@H](c1ccc(SC3CCCCC3)cc1)[C@H]1C(=O)N(C)C(=O)[C@H]12,-20.5,-7.5%,10.4µM*,?
O=C(COc1cccc(C(F)(F)F)c1)NNC(=O)Cc1ccc(S(=O)(=O)N2CCOCC2)s1,34.8,-4.3%,13.1µM*,?
CCOC(=O)CSc1nc2sc3c(c2c(=O)n1-c1ccc(C)cc1)CCN(C)C3,-21.7,?,4.65µM*,2.33µM*
Cc1cccc(C)c1NC(=O)CCC(=O)N1Cc2ccccc2Oc2ncccc21,12.6,.,.,.
Cc1cccc(N(C)C(=O)C(Cc2ccccc2)NS(=O)(=O)c2cccc3nsnc23)c1 (stereo not drawn),-23.4,.,.,.
COCc1cc(=O)n2[nH]c(SC)nc2n1,12.7,12.9%,2.0%,-20.1%
O=C(Nc1ccc(Oc2ccc(C(F)(F)F)cn2)c(Cl)c1)C1CC1,-24.0,?,?,11.7µM*
COc1cccc(Cn2c(C)c(CNCc3ccccc3Cl)c(C(=O)O)c2C)c1,9.7,.,.,.
C[C@]12CCC3C(CC[C@@H]4CC(=O)CC[C@]34C)C1CC[C@@H]2O (stereo partly drawn),-20.7,15.9%,.,.
COc1ccccc1NC(=O)c1[nH]c(C)c(C(C)=O)c1C,73.4,-19.2%,.,12.0%
CCOc1cc2c(cc1OCC)-n1cccc1C(c1ccc(OC)c(O)c1)NC2 (stereo not drawn),102.4,-0.7%,2.94µM*,5.4%
CCOc1cc(OCC)c(C(=O)CCC(=O)O)cc1OCC,.,.,?,2.39µM*
COc1ccc(-n2cc(-c3ccccc3)c3c(SC(C)C(C)=O)ncnc32)cc1 (stereo not drawn),0.3,.,.,.
COc1cccc(N2CCN(c3nc(C)c(C)c(=O)[nH]3)CC2)c1,2.6,14.9%,49.6%,-4.3%
C[C@]12CCC3C(CCC4=C(Cl)C(=O)CC[C@@]43C)C1CCC2O (stereo partly drawn),.,.,?,10.7µM*
CCCSc1ccc([C@@H]2[C@H]3C(=O)N(CC)C(=O)[C@H]3[C@]3(C(=O)OC)CCCN23)cc1,20.3,0.5%,9.28µM*,14.7µM*
Cc1ccc(NC(=O)COC(=O)c2cccnc2Cl)cc1S(=O)(=O)N1CCOCC1,-0.8,8.1%,.,.
COc1ccccc1CCNC(=O)C(=O)NCCC1CCCCN1S(=O)(=O)c1ccccc1 (stereo not drawn),-25.7,?,49.8%,82.2%
